The other results are listed elsewhere or left out. Records with an inconclusive call do not appear. Calls of active or inactive are those of the source. Calls come from the whole dose curve; as a rule, active = well fitted inhibition curve with a large enough effect; inconclusive = small, poorly fitted or top-dose-only effect; inactive = no such curve, though single readings can be large or run the other way.

This experiment concerns the target 4'-phosphopantetheinyl transferase Sfp (Bacillus subtilis (strain 168)) (UniProt P39135). As to the kind of experiment: qHTS Assay for Inhibitors of Bacillus subtilis Sfp phosphopantetheinyl transferase (PPTase): Gel Based Assay. Conditions: purified Sfp PPTase, gel-based product detection. The text has this: The covalent attachment of a phosphopantetheinyl (4'-PP) arm to a variety of synthases and other proteins is a key posttranslational protein modification. The 4'-PP is installed on the proteins post-translationally from coenzyme A (CoA) on a conserved serine residue by action of phosphopantetheinyl transferase (PPTase) enzymes. Phosphopantetheinylation is essential for synthase activity, and removal of the PPTase gene precludes natural product synthesis in microorganisms, or in the case of fatty acid biosynthesis, renders the organism unviable. PPTase enzymes belong to a distinct structural superfamily. Within bacteria, these enzymes are grouped into two classes based upon primary structure, the AcpS-Type and Sfp-Type PPTases. […]
In search of small molecule Sfp-PPTase inhibitors, a fluorescence quenching assay was developed for detection of Bacillus subtilis Sfp-PPTase enzymatic activity in a miniaturized high-throughput format. […]
In this assay, compounds were evaluated by monitoring of fluorescence transfer to whole carrier protein substrates via polyacrylamide gel electrophoresis. […]
The SDS-PAGE based assay detects the direct incorporation of a fluorescent label into a carrier protein substrate. […] The images are analysed by fluorescent densometry using the ImageJ software package available from the NIH.
Background: qHTS replaces the single test concentration by a dilution series.
With `COc1ccnc(NC(=S)N2CCN(c3ncc(C(F)(F)F)cc3Cl)CC2)c1`, the Potency is 2140 nM (active). With `Cc1cc(C)nc(NC(=S)N2CCN(c3ccc(Cl)cc3C(F)(F)F)CC2)c1`, the Potency was 1070 nM (active).

Source of the values: PubChem BioAssay AID602362 (National Center for Advancing Translational Sciences (NCATS), 2012).
